Measured values taken from PubChem BioAssay (Tox21).
Inconclusive results are not listed. Active and inactive are the calls of the source. Calls come from the whole dose curve.

Assay: qHTS assay to identify small molecule agonists of the endoplasmic reticulum stress response signaling pathway - cell viability counter screen (AID 1159517); note: nearly all actives have a fitted effect of over 50% in size
Settings: ESRE-bla HeLa viability, CellTiter-Glo luminescence, 5 h; series mostly up to 61 µM
Excerpt: U.S. Tox21 Program National Center for Advancing Translational Sciences [NCATS] NIH Chemical Genomics Center [NCGC] U.S. Environmental Protection Agency [EPA] National Institutes of Environmental Health Sciences [NIEHS] National Toxicology Program [NTP] U.S. Food and Drug Administration [FDA] Tox21 Assay Overview: Endoplasmic Reticulum (ER) plays an important role in cellular signaling, protein folding/maturation, stress response, lipid biosynthesis, calcium storage and release etc. Under stress conditions, proteins in ER misfold or unfold, and leading to the expression of ER stress responsive genes. ER stress has been associated with a variety of pathophysiological conditions such as cancer, inflammation, neurodegenerative diseases, diabetes, ischemic heart disease etc. To identify the compounds that induce ER stress response, an ER stress reporter cell line, CellSensor ESRE-bla HeLa (Life Technologies, Carlsbad, CA) containing a beta-lactamase reporter gene under control of the Endoplasmic reticulum Stress Response Element (ESRE) was used to screen Tox21 10K compound library. The cytotoxicity of the Tox21 compound library against the ESRE-bla HeLa cell line was tested in parallel by measuring cell viability using the CellTiter-Glo assay in the same wells.
Tox21 Assay Protocol Summary: ESRE-bla HeLa cells were dispensed at 1,500 cells/6 uL of assay medium per well into black wall/clear-bottom 1536-well plates using a Multidrop Combi (ThermoFisher Scientific, Waltham, MA) dispenser. After the assay plates were incubated at 37 C and 5% CO2 for an overnight, 23 nL of compounds dissolved in DMSO, positive controls or DMSO only was transferred to the assay plate by a Pintool station (Kalypsys, San Diego, CA). The assay plates were incubated at 37 C and 5% CO2 for 5 hr. One uL of LiveBLAzer B/G FRET substrate (Life Technologies) was added using a FRD (Flying Reagent Dispenser, Aurora Discovery, San Diego, CA) and the plates were incubated at room temperature for 2 hr. Fluorescence intensity (405 nm excitation, 460 nm and 530 nm emissions) was measured using an Envision plate reader (PerkinElmer, Shelton, CT). For cytotoxicity, 4 ul/well of CellTiter-Glo reagent was added into the assay plates using an FRD. After 30 min incubation at room temperature, the luminescence intensity was measured using a ViewLux plate reader (PerkinElmer).
For `CCOc1ccc(N)cc1`, the outcome was “inactive”.
With `OCC(O)CCl` (stereo not given) the outcome was “inactive”.
For `COc1cc(-c2ccc(N)c(OC)c2)ccc1N`, the outcome was “inactive”.
With `Cc1cccc(C)c1N` the outcome was “inactive”.
With `Cc1cccc(N)c1` the outcome was “inactive”.
With `O=C(O)COc1ccccc1` the outcome was “inactive”.
In the case of `O=[N+]([O-])c1ccc(Cl)c(Cl)c1`, the outcome is reported as “inactive”.
With `Nc1nc(N)nc(NC2CC2)n1` the outcome was “inactive”.
For `Cc1ccc(N)cc1`, the outcome was “inactive”.
With `COS(=O)(=O)OC` the outcome was “inactive”.
With `CNC(=O)Oc1cccc2ccccc12` the outcome was “inactive”.
For `CCOP(=S)(OCC)Oc1cc(C)nc(C(C)C)n1`, the outcome was “inactive”.
In the case of `O=C(O)CCCc1ccc(N(CCCl)CCCl)cc1`, the outcome is reported as “inactive”.
In the case of `Oc1c(Br)cc(Br)cc1Br`, the outcome is reported as “inactive”.
With `O=[N+]([O-])c1cc([As](=O)(O)O)ccc1O` the outcome was “inactive”.
For `Nc1cccc(Cl)c1`, the outcome was “inactive”.
With `Cc1cc(O)ccc1Cl` the outcome was “inactive”.
With `Nc1ncc([N+](=O)[O-])s1` the outcome was “inactive”.
In the case of `Nc1cc(Cl)cc(Cl)c1`, the outcome is reported as “inactive”.
With `c1ccc2c(c1)CCCC2` the outcome was “inactive”.
For `Oc1ccc(Cl)cc1`, the outcome was “inactive”.
In the case of `Cc1cccc(C)c1NC(=O)CN1CCCC1=O`, the outcome is reported as “inactive”.
For `C=CCN=C=S`, the outcome was “inactive”.
For `Cl/C=C/Cl`, the outcome was “inactive”.
In the case of `O=C(O)C1C(C(=O)O)C2(Cl)C(Cl)=C(Cl)C1(Cl)C2(Cl)Cl` (stereo not given), the outcome is reported as “inactive”.
In the case of `N#CN=C(N)N`, the outcome is reported as “inactive”.
For `CNc1cnn(-c2cccc(C(F)(F)F)c2)c(=O)c1Cl`, the outcome was “inactive”.
With `CCOC(=O)CC(SP(=O)(OC)OC)C(=O)OCC` (stereo not given) the outcome was “inactive”.
In the case of `N#Cc1cccc(C#N)c1`, the outcome is reported as “inactive”.
With `CNC(=O)O/N=C/C(C)(C)SC` the outcome was “inactive”.
In the case of `COP(=S)(OC)SCN1C(=O)c2ccccc2C1=O`, the outcome is reported as “inactive”.
With `CNC(=O)O/N=C/C(C)(C)S(C)(=O)=O` the outcome was “inactive”.
With `Cc1cc(Cl)ccc1OC(C)C(=O)O` (stereo not given) the outcome was “inactive”.
With `CNCC(O)c1ccc(O)cc1` (stereo not given) the outcome was “inactive”.
For `CCSC(=O)N1CCCCCC1`, the outcome was “inactive”.
In the case of `C=C(C)C(=O)OCC(CC)CCCC` (stereo not given), the outcome is reported as “inactive”.
In the case of `N#Cc1ccccn1`, the outcome is reported as “inactive”.
For `O=[N+]([O-])c1ccc(Cl)cc1`, the outcome was “inactive”.
With `C=CC(=O)OCCCCCC(C)C` the outcome was “inactive”.
In the case of `[N-]=[N+]=CC(=O)OC[C@H](N)C(=O)O`, the outcome is reported as “inactive”.
